# Source: PubChem BioAssay
# Sfp inh: inhibitors of Bacillus subtilis Sfp phosphopantetheinyl transferase; Q9F4F7; Biochemical Sfp PPTase activity, qHTS; Potency, µM, for the others: largest response in the series, negative = inhibition, usual class: inhibitors; 3.5% of 310,000 active;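 note: the enzyme is Sfp with the accession as filed and its product quenches rhodamine fluorescence; 0% = enzyme reaction without inhibitor and -100% = no enzyme wells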
#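 Fluorescence-quenching assay with 15 nM Sfp, 5 uM rhodamine-CoA and 12.5 uM BHQ-2-labelled ybbR peptide in pH 7.6 Hepes/MgCl2 buffer. Enzyme was pre-incubated with compound for 15 min at room temperature. Rate was taken from the 30-min fluorescence change (525/598 nm).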
# JMJD2A Tudor: inhibitors of human JMJD2A Tudor domain; AlphaScreen JMJD2A-Tudor / H3K4me3 peptide binding; Potency, µM (titrated, usually from 114 µM), for the others: at the highest dose activity change, negative = inhibition, hits mostly inhibitors; 4.4% of 390,000 active; note: % is set by controls: 0 for no effect and ±100 for the full control effect; nearly all actives have a fitted effect of over 50% in size
# HP1b chromo inh: HP1-beta chromodomain-methylated histone interaction inhibition; AlphaScreen HP1-beta / biotin-H3K9me3 peptide binding; 0.56% of 390,000 active; Potency, µM (series often up to 114 µM), for the others: top-dose activity change, negative = inhibition, hits mostly inhibitors; note: nearly all actives have a fitted effect of over 70% in size
#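 HP1-beta protein (50 nM final) preincubated 30 min at room temperature with biotinylated H3(1-18)K9me3 peptide (50 nM) in PBS pH 7.4, 0.01% Tween-20, then compound added for 30 min. AlphaScreen streptavidin donor/nickel chelate acceptor beads (10 ug/mL final), 30 min dark, luminescence read.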
# ALOX12 inh: blocks human arachidonate 12S-lipoxygenase; P18054; purified 12hLO, xylenol orange hydroperoxide absorbance; Potency, µM (highest dose often 108 µM), inactives show at the top dose activity change, negative = inhibition, actives largely listed as inhibitors; 1.1% of 580,000 active; note: % is set by controls: 0 for no effect and ±100 for the full control effect
# Target sequence (P18054 whole entry, looked up): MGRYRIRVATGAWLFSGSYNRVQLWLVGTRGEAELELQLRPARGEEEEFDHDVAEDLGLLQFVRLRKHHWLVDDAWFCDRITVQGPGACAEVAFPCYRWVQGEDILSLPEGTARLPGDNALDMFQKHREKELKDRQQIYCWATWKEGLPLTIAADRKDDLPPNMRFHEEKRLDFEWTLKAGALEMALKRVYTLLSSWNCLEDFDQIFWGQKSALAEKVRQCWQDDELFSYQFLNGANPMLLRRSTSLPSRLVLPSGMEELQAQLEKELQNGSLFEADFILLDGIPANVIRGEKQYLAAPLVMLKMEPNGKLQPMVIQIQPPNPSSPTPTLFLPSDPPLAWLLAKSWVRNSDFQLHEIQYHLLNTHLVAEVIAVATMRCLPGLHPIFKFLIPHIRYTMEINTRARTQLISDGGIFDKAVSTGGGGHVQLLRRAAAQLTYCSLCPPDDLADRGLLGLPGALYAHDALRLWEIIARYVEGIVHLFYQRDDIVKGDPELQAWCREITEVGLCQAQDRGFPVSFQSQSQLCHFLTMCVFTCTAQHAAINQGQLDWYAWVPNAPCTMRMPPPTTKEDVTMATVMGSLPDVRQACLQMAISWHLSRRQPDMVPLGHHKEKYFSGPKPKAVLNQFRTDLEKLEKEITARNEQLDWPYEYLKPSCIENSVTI
#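 Purified human 12hLO (150 nM final) in 25 mM Hepes, 0.01% Triton X-100, pH 7.0 was preincubated 15 min at room temperature with compound. Then 40 uM arachidonic acid was added, 30 min. Hydroperoxide was read by Fe-XO absorbance ratio 573/405 nm.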
# BAZ2B inh: BAZ2B (human) inhibition; AID 504333; Q9UIF8; AlphaScreen BAZ2B-H3K14Ac peptide displacement; 4.4% of 360,000 active; Potency, µM (doses to about 114 µM), inactives show top-dose activity change, negative = inhibition, usual class: inhibitors; note: % is set by controls: 0 for no effect and ±100 for the full control effect; nearly all actives have a fitted effect of over 60% in size
#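 AlphaScreen luminescence quantifies BAZ2B engagement of H3K14Ac peptide; the protein and biotinylated peptide are both at 50 nM final, buffer PBS pH 7.4 with 0.01% Tween-20, all steps at room temperature.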
# G9a inh: inhibitors of human histone lysine methyltransferase G9a; 8.8% of 350,000 active; Q96KQ7; G9a H3K9 monomethylation, AlphaScreen, 2 h; Potency, µM (series often up to 102 µM), without a hit: at the highest dose activity, negative = inhibition, actives largely listed as inhibitors; note: % is set by controls: 0 for no effect and ±100 for the full control effect; nearly all actives have a fitted effect of over 75% in size
#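 AlphaScreen detection with an anti-monomethyl H3K9 antibody quantified product after a 2 h room-temperature reaction containing 500 nM biotinylated H3K9 peptide, 20 µM SAM and 20 nM enzyme, which had been preincubated 15 min with compound.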
# Active calls of the source: *; i = inactive; ? = inconclusive; · = no result shown; [ ] = another dose, or the depositor's remark. Only some compounds are listed: those with a hit (about 8.7% of all), similar ones and a draw of the others. Calls come from the whole dose curve; as a rule, active = well fitted curve in the direction sought with a large enough effect; inconclusive = small, poorly fitted or top-dose-only effect, or another doubt; inactive = no such curve, though single readings can be large; an effect the other way counts as inactive or inconclusive. Potency is the fitted concentration of half-maximal effect.
SMILES,Sfp inh,JMJD2A Tudor,HP1b chromo inh,ALOX12 inh,BAZ2B inh,G9a inh
CCCCOc1ccc(CN2CCSCC2)cc1,-29%,28µM*,?,?,5%,·
N#C/C(=C(\O)CCCl)c1ccccn1,·,·,·,-40%,·,·
Cc1scc(C(=O)NCc2cccnc2)c1C,·,·,·,-2%,·,·
CC1CCN(c2nc(Cl)nc(Nc3ccc([N+](=O)[O-])cc3)n2)CC1,5%,?,-17%,-29%,?,45µM*
O=C1CCC(C(=O)Nc2cccc(S(=O)(=O)Nc3ccccc3F)c2)=NN1,·,?,?,32µM*,·,·
C/C=C(\C)CN1CCN(c2ccc(C)cc2)CC1,-10%,7.1µM*,-64%,?,25µM*,10µM*
COC1C(=O)N(c2cccc(F)c2)C12CCN(C(=O)c1cccnc1C)CC2 (stereo unspecified),·,·,·,-8%,·,·
CCOc1ccc(CC(=O)N2[C@@H]3CC[C@H]2CC(NC(=O)c2ccncc2)C3)cc1 (stereo partly specified),·,·,·,32%,·,·
Cc1nn2c(c1-c1cccnc1N1CCOCC1)N(CC1CC1)CCC2,·,·,·,10µM*,·,·
COCCC(C)NC(=O)c1cc(=O)[nH]c2ccccc12 (stereo unspecified),·,·,·,-1%,·,·
CC(NC(=O)NCc1ccn[nH]1)c1ccc2c(c1)OCCO2 (stereo unspecified),·,·,·,53%,·,·
Cn1c(=O)c2c(nc(CN3CCc4ccccc4C3)n2Cc2cccc(Cl)c2)n(C)c1=O,-6%,-27%,43%,?,-1%,8.9µM*
CC1CCN(C(=O)c2cc(-c3ccco3)on2)CC1,1%,-13%,1%,?,0%,?
COc1ccc(OC)c(C(c2nnnn2CCc2ccccc2)N2CCN(c3ccccc3)CC2)c1 (stereo unspecified),10%,-35%,-18%,0%,-38%,-11%
Cc1ccc(NC(=O)C(C)n2cccn2)c(Br)c1 (stereo unspecified),·,·,·,0%,·,·
CN(C(=O)COC(=O)c1ccc(C#N)cc1)c1ccccc1,-8%,-10%,46%,-19%,-21%,50µM*
COc1ccc(C(=O)N2CCN(C3CCCCC3)CC2)cc1OC,-22%,28µM*,?,0.63µM*,50µM*,10µM*
O=C(CN1CCN(c2ncccn2)CC1)NCCC1=CCCCC1,?,3.2µM*,?,?,50µM*,?
CC(C)(C)c1ccc(C(=O)N2CCN(C(=O)c3nnn4c3COC(c3ccc(F)cc3)C4)CC2)cc1 (stereo unspecified),·,·,·,-4%,·,·
O=C(COC(=O)c1ccccn1)c1ccc(Br)cc1,19%,28µM*,18%,-24%,25µM*,50µM*
O=C(NCc1ccc(C(F)(F)F)cc1)C1CCN(S(=O)(=O)/C=C/c2ccccc2)CC1,·,·,·,25%,·,·
CCOC(=O)c1c(C)[nH]c(C(=O)C(C)N(C)Cc2ccc(OC)c(F)c2)c1C (stereo unspecified),·,·,·,2%,·,·
COc1ccc(/C=N/N2CCN(C3c4ccccc4-c4ccccc43)CC2)cc1O,-5%,?,?,-11%,35µM*,?
CN(C)CCCNS(=O)(=O)c1ccc(NC2CCCCCC2)c([N+](=O)[O-])c1,-6%,?,-6%,?,?,71µM*
COc1cccc(CCN2CC[C@H]3CN(C(=O)Nc4ccc(F)cc4)CC[C@H]3CC2=O)c1OC,·,·,·,5%,·,·
SMILES,Sfp inh,JMJD2A Tudor,HP1b chromo inh,ALOX12 inh,BAZ2B inh,G9a inh
CS(=O)c1ccccc1-c1nc(-c2cc(C(F)(F)F)cc(C(F)(F)F)c2)no1 (stereo unspecified),5%,-4%,46%,2%,-1%[57.1 µM],6%
O=C(NC1CC1)C1CC(=O)N(c2cccc(Cl)c2)C1 (stereo unspecified),-7%,-3%,43%,i,-38%,25µM*
Cc1cc(C(F)(F)F)c(C#N)c(N2CCOCC2)n1,?,28µM*,-8%,-17%,9%,12%
OC[C@@H]1CNC[C@H]1C1CCN(CC2CCCCC2)CC1,·,·,·,57%,·,·
COC(=O)c1ccccc1NC(=S)NC(=O)c1ccc(C)cc1,-26%,-18%,-9%,35µM*,?,?
O=C(O)CCSc1nnc(-c2ccncc2)n1-c1ccccc1,3%,1%,21%,0%,3%,-51%[59 µM]
